Laboratory results published in PubChem BioAssay.
Activity calls are given as the source filed them.

Assays:
[1] = tested on: PRMT1 (protein arginine N-methyltransferase 1); assay: PRMT1 binders on small-molecule microarrays, primary screen, biochemical, small-molecule microarray, 635 nm fluorescence (AID 1088); conditions: small-molecule microarray binding, higher = more signal;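 also: binding of Prmt1 protein to compounds spotted on small-molecule microarray slides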
[2] = yeast growth modulation, basal conditions, primary screen, YJM789 clinical isolate, OD600, 24 h (AID 1089);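 also: growth of clinical yeast isolate S. cerevisiae YJM 789 seeded 1000 cells per well; test concentration not given here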; conditions: S. cerevisiae YJM789 growth, higher = more signal, called active from +8 up or from −8 down
[3] = fission yeast growth modulation, primary screen, strain 972, OD600, 24 h, no modulator (AID 1090);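 also: basal condition with compound alone and no growth modifier present; test concentration not given here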; conditions: S. pombe 972 growth, higher = more signal, called active from +8 up or from −8 down
[4] = S. cerevisiae growth modulation with rapamycin, primary screen, strain BY4716, OD600, 96 h (AID 1091); conditions: higher = more signal, called active from +8 up or from −8 down; also: test concentration not given here
[5] = molecular target: Torsin-1A-interacting protein 2 (Homo sapiens) (UniProt Q8NFQ8); assay: LULL1 binders on small-molecule microarray, primary screen, cell lysate, human LULL1 lysate, 635/667 nm fluorescence (AID 1092); conditions: hLULL1 lysate binding, 635 nm fluorescence, higher = more signal;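 also: probe is lysate of COS7 cells overexpressing human LULL1; score merges per-feature 667 nm fluorescence with signal-to-noise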
[6] = E. coli growth modulation, two-sided OD650, primary screen, E. coli filamentation project, strain DRC41, 24 h (AID 1093); conditions: OD650, 24 h, higher = more signal, called active from +8 up or from −8 down;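 also: MC1000 strain lacking acrAB efflux and sulA so SOS filamentation is blocked; test concentration not given here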
[7] = small-molecule microarray binders of probe aLefty2, primary screen, biochemical, biotinylated probe, 635/667 nm fluorescence (AID 1094); conditions: higher = more signal;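 also: score merges spot fluorescence near 667 nm with spot signal-to-noise ratio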
[8] = tested on: Noggin (protein binding on small-molecule microarray); assay: Noggin binders on small-molecule microarray, primary screen, biochemical, 635/667 nm fluorescence (AID 1095); conditions: 635 nm fluorescence, higher = more signal;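 also: score merges 667 nm feature fluorescence with signal to noise over triplicate slides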
[9] = molecular target: Neurogenic locus notch homolog protein 3 (Homo sapiens) (UniProt Q9UM47); assay: NOTCH3 binders on small-molecule microarray, primary screen, biochemical, 635/667 nm fluorescence (AID 1096); conditions: NOTCH3 binding, 635 nm fluorescence, higher = more signal
[10] = small-molecule microarray binders of probe aEGFR, primary screen, biochemical, biotinylated probe, 635/667 nm fluorescence (AID 1097); conditions: higher = more signal;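 also: probe is a biotinylated anti-EGFR antibody binding compounds printed on slides; score combines fluorescence near 667 nm and signal to noise of each spot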

Sequence of Torsin-1A-interacting protein 2 (Homo sapiens) (Q8NFQ8 whole entry, looked up): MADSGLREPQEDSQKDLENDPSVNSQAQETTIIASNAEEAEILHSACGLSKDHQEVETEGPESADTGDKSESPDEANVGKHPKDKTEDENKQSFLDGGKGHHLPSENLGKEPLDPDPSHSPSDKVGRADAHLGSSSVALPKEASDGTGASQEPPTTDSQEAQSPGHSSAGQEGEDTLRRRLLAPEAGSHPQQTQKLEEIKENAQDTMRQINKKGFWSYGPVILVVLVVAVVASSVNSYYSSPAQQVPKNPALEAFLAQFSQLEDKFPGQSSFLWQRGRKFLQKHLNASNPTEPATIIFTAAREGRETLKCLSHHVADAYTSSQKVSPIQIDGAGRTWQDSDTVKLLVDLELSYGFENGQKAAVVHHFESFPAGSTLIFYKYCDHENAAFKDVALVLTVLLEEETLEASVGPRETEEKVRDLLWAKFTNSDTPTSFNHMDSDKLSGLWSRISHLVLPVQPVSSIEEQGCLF
Sequence of Neurogenic locus notch homolog protein 3 (Homo sapiens) (Q9UM47 whole entry, looked up): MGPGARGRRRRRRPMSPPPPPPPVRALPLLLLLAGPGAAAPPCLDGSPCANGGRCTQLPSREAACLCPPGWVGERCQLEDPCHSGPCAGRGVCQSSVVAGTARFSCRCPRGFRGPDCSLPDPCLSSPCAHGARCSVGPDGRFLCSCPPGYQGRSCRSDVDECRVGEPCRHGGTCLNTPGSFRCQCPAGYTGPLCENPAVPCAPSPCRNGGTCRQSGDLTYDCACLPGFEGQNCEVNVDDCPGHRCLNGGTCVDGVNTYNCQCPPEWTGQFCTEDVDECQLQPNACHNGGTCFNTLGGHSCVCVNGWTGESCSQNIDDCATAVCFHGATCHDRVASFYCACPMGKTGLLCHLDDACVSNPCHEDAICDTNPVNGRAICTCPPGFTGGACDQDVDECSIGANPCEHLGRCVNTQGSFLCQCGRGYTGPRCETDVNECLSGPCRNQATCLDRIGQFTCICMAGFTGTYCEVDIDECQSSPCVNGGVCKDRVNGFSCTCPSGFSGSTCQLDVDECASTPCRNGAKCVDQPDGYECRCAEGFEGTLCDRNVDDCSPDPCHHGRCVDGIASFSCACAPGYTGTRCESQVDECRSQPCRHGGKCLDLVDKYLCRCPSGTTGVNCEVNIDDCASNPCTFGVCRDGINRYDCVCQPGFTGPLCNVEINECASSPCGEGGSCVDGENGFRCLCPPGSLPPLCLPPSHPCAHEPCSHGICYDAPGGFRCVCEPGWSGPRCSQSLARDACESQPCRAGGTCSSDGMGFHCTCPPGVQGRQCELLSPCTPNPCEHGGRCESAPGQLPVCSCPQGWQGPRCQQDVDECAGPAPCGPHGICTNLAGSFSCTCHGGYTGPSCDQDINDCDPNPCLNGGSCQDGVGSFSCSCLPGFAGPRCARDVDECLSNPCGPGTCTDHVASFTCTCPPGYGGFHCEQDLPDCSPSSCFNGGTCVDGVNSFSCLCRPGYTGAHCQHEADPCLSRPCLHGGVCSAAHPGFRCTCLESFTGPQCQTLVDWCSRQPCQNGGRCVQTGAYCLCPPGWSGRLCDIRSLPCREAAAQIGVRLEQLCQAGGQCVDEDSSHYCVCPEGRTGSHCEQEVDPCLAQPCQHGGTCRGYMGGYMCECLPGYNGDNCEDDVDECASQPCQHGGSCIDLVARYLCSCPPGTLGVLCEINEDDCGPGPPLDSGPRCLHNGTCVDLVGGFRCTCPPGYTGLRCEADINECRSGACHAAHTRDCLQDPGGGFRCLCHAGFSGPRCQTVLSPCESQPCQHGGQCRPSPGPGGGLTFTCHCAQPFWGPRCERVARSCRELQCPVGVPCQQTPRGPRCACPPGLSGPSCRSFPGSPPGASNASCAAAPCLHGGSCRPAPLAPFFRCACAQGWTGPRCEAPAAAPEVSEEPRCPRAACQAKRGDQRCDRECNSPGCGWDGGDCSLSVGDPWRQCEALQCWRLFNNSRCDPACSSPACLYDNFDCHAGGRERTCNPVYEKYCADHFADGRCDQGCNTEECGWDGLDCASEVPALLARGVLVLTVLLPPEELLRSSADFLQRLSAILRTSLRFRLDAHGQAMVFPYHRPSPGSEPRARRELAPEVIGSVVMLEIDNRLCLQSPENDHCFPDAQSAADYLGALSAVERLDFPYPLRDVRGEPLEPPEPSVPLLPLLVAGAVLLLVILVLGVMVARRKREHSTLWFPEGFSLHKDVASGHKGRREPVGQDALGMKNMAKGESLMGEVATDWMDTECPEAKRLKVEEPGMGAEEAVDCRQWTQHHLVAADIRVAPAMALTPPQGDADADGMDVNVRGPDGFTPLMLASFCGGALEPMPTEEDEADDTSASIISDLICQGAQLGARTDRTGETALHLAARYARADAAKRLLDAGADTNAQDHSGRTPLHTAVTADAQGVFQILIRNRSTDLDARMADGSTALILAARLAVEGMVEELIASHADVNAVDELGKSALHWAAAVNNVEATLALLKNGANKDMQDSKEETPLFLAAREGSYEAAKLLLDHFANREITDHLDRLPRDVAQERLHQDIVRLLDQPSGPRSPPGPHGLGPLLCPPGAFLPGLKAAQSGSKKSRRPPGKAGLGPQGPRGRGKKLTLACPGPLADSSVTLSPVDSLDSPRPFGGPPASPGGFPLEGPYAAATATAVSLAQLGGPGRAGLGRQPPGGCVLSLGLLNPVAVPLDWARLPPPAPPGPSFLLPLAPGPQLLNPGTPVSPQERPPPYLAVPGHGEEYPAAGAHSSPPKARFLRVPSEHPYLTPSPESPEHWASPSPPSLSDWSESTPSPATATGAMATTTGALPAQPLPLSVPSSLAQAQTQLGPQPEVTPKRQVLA

Compound	composite z-score [1]	z-score [2]	z-score [3]	z-score [4]	composite z-score [5]	z-score [6]	composite z-score [7]	composite z-score [8]	composite z-score [9]	composite z-score [10]
COC(=O)[C@@H]1CC[C@H](C)[C@@H](c2ccc(C)cc2)N1C(=O)c1ccc(C=NOC[C@@H](O)COCc2ccco2)cc1	-2.07	-1.45 (inactive)	0.165 (inactive)	-0.71 (inactive)	-1.69	1.47 (inactive)	0.0179	-1.01	-3.12	-0.0868
CO[C@H]1O[C@H](CO)[C@@H](OC(=O)Nc2ccc3c(c2)OCO3)[C@H](OC(=O)Nc2ccccc2-c2ccccc2)[C@@H]1OC(=O)Nc1ccccc1-c1ccccc1	1.54	2.12 (inactive)	1.8 (inactive)	0.91 (inactive)	3.27	0.39 (inactive)	0.0427	0.943	1.07	-0.0179
CC(CCN1CCc2nc(-c3ccccc3)c(-c3ccccc3)cc2C1)=NOC(C)CN1CCCCc2nc(C)c(C)cc21 (stereo not given)	0.948	-1.03 (inactive)	-3.01 (inactive)	-3.08 (inactive)	1.53	0.74 (inactive)	-0.0813	0.454	0.905	-0.0565
